Luc counter – counter-screen: inhibitors of Kinase-Glo firefly luciferase | Q27757 | Kinase-Glo luciferase, ATP luminescence, 8 min | Potency, µM (titrated, usually from 38.3 µM), for the others: at the top dose activity change, negative = inhibition, usual class: inhibitors | hit rate 0.28% among 200,000 | AID 1379; also: % is scaled to controls: 0 for no effect and ±100 for the full control effect; nearly all actives have a fitted effect of over 60% in size
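Luminescence was the read-out, taken after 8-minute incubation at ambient temperature. Luciferase turned over luciferin with 10 uM ATP in imidazole pH 7.2 buffer containing KCl, MgCl2, Tween 20 and BSA.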
FLuc counter – firefly luciferase modulation, counter-screen for miR-21 project. P08659. purified FLuc, Km substrates, luminescence inhibition. Potency, µM (top dose mostly 57.5 µM), without a hit: at the top dose activity change, negative = inhibition, actives largely listed as inhibitors. hit rate 6.9% among 360,000. AID 588342;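 also: plate controls were vehicle for no effect and reference inhibitor for full effect; nearly all actives have a fitted effect of over 55% in size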
Target sequence (P08659 whole entry, looked up): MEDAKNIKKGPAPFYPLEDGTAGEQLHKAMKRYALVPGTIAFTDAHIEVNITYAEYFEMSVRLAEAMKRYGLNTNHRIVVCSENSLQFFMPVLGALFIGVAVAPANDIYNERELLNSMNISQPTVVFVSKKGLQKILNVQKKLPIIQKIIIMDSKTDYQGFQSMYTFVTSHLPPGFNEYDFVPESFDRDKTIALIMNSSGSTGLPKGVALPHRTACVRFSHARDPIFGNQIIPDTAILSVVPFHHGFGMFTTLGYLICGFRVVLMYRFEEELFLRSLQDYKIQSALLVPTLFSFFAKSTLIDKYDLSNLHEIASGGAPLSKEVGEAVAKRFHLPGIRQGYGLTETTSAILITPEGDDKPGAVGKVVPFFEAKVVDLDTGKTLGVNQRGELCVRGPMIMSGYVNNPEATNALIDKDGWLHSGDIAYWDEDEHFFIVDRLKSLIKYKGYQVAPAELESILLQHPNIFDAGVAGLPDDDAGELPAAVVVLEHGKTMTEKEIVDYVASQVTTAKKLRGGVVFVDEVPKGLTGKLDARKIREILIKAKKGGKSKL
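Purified P. pyralis luciferase (10nM final) with 10uM D-luciferin and 10uM ATP (Km levels) in 50mM Tris acetate pH 7.5, 10mM Mg acetate, 0.01% Tween-20, 0.05% BSA; qHTS 6-point titration, ~60 µM downward; luminescence read.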
NPC1 prom act – NPC1 promoter activation; Huh7 NPC1 promoter luciferase reporter, 24 h; Potency, µM (top dose mostly 9.22 µM), inactives show at the highest dose activation, usual class: activators; hit rate 2.4% among 320,000; AID 485313; also: % of control where 0% means no effect; nearly all actives have a fitted effect of over 60% in size
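Cells: Huh7 expressing luciferase under the NPC1 promoter, 1500/well. Seeded 2 h, compound added, incubated 24 h at 37 °C. Luciferase reagent, 10 min ambient, then luminescence.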
ELG1 genotox – induces genotoxicity in HEK293T cells with luciferase-tagged ELG1; hit rate 1.3% among 330,000; AID 504466; Potency, µM (series often up to 46 µM), inactives show at the highest dose activity change, positive = activation, hits mostly activators; HEK293T ELG1-luciferase reporter, luminescence, 16 h; also: % of control where 0% means no effect; nearly all actives have a fitted effect of over 60% in size
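Step 1: seed 2,000 HEK293T ELG1-luciferase cells per well. Step 2: add compound or DMSO, incubate 16 hr at 37 °C. Step 3: ONE-Glo, 30 min at room temperature, read luminescence.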
Rab9 promoter act – activators of Rab9 promoter; Huh7 Rab9 promoter-luciferase reporter, luminescence, 24 h; AID 485297; Potency, µM (doses to about 9.22 µM), for the others: top-dose activation, negative = inhibition, most hits filed as activators; hit rate 2.8% among 320,000; also: % of control where 0% means no effect; nearly all actives have a fitted effect of over 60% in size
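Promoter activation is measured as luciferase luminescence in Huh7 cells stably transfected with a Rab9 promoter–luciferase construct, following 24 h compound exposure at 37 °C and 10 min reagent incubation at ambient temperature.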
SMN2 splice enh – enhancers of SMN2 splice variant expression; HEK293 SMN2-luciferase splicing reporter, luminescence, 30-36 h; Potency, µM (doses to about 46.1 µM), without a hit: at the highest dose activity change, positive = activation, hits mostly activators; hit rate 2.8% among 210,000; also: % of control where 0% means no effect; nearly all actives have a fitted effect of over 55% in size
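HEK293 cells carry an SMN2 […]–luciferase reporter in which exon 7 inclusion puts luciferase in frame. Cells were plated 10-12 h before compound addition, then incubated 30-36 h at 37C. ONE-Glo luminescence was read; sodium butyrate at 4.5 mM final served as control.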
Active calls of the source: *; ? = inconclusive; · = not tested or not shown; ! = not confirmed by another sample; [ ] = remark or other dose. Compounds with a hit are over-represented: about 7.4% of the library has one in this group of screens. Calls follow the shape of the dose curve; as a rule, active = well fitted curve in the direction sought with a large enough effect; inconclusive = small, poorly fitted or top-dose-only effect, or another doubt; inactive = no such curve, though single readings can be large; an effect the other way counts as inactive or inconclusive. Potency is read from the fitted curve at half-maximal effect.

SMILES | Luc counter | FLuc counter | NPC1 prom act | ELG1 genotox | Rab9 promoter act | SMN2 splice enh
Cc1nc(-c2ccccc2)cc(=O)[nH]1 | -1% | 2% | 3% | 3% | -2% | 2%
N/C(=N\OC(=O)/C=C/c1ccc(Br)cc1)c1ccccn1 | -6% | 9.5µM* | 1.8µM* | ? | 2.2µM* | 18µM*
Clc1ccc(-c2nc3ccccc3nc2-c2ccccc2)cc1 | -2% | -1% | -2% | -6% | 1% | -30%
CSCCOC(=O)COc1ccc(/C=N/NC(=O)c2nn(C)cc2Cl)cc1 | -4% | 13µM* | -5% | 3% | -7% | -22%
Cc1nc(NC(=O)C2CC2)sc1C(=O)Nc1ccccc1 | · | -15% | 1% | 3% | 4% | ·
CCCN(CCC)CCCNC(=O)C1CCC(CNS(=O)(=O)c2ccc(NC(C)=O)cc2)CC1 (stereo not drawn) | · | 0% | · | · | · | ·
O=C(COc1ccccc1)Nc1nnc(S(=O)(=O)Nc2ccccc2)s1 | · | 1.5µM*! | -8% | 4% | 0% | ·
CC1=N/C(=C/c2ccc([N+](=O)[O-])cc2)C(=O)N1c1ccc(Cl)cc1Cl | -5% | -2% | 0% | -19% | 0% | -51%
CCN(CC)c1ncnc2c1cnn2-c1cc(Cl)ccc1C | · | 4% | · | · | · | ·
Cc1ccc(S(=O)(=O)c2cn(Cc3ccccc3Cl)c3ccc(F)cc3c2=O)cc1 | · | 2% | · | · | · | 1%
O=C(O)c1ccc(CN2C(=O)c3ccc(C(=O)O)cc3C2=O)cc1 | · | 1% | 1% | 1% | -2% | ·
CC(=O)c1[nH]c(C)c(C(=O)N2CCCC(Nc3cccc(F)c3)C2)c1C (stereo not drawn) | · | 0% | -17% | 3% | -4% | ·
S=c1[nH]c(-c2ccccc2)cn1/N=C/c1ccccc1Br | 1% | 13µM* | 29% | -4% | 25% | 5%
COc1ccc(C(=O)Cn2nnc(-c3ccccc3F)n2)cc1 | · | 15µM* | 21% | 4% | 28% | ·
Cc1c(C(=O)NCc2ccccc2Cl)sc2nc3n(c(=O)c12)CCCC3 | · | 6% | · | · | · | ·
Cc1ccc(C(=O)Nc2ccn(Cc3ccc(F)cc3)n2)o1 | · | 15µM* | ? | 19% | ? | ·
O=C(Nc1cccnc1)c1ccc(CSc2ccccc2)cc1 | · | -16% | 2% | 9% | 24% | ·
Cc1cc(C)n2c(nc3ccccc32)c1C(=O)NN | · | 0.38µM* | 1% | 7% | -1% | ·
O=c1c2sc3ccccc3c2n(Cc2cccc(Cl)c2)c(=O)n1Cc1ccccc1 | · | -7% | · | · | · | 0%
Cc1cccc(C(=O)Nc2ccc(C(=O)Nc3ccc(O)cc3)cc2)c1 | · | -4% | 1% | ? | 9% | ·
COC(=O)[C@@]1(Cc2ccccc2)[C@H]2c3cc(C(=O)N(C)C)n(Cc4ccc(S(C)(=O)=O)cc4)c3C[C@H]2CN1C(=O)c1ccccc1 | -3% | · | · | · | · | -11%
COc1cc(OC)c(OC)cc1/C=C1\CCC(C2CCCC2)C1=O (stereo not drawn) | 2% | -13% | -2% | -14% | 1% | -24%
Cc1ccc(C(=O)c2sc3nc4c(cc3c2N)CCC4)cc1 | 2% | ? | 1.8µM* | ? | 2.2µM* | 7.9µM*
c1ccc(-n2nc3c(ccc4cnnc43)[nH]2)cc1 | -15% | 7.6µM* | 2.5µM* | ? | 1.8µM* | ?
O=[N+]([O-])c1ccc2oc(C3CCCCC3)nc2c1 | 1% | 17µM* | 15% | ? | ? | ·
SMILES | Luc counter | FLuc counter | NPC1 prom act | ELG1 genotox | Rab9 promoter act | SMN2 splice enh
COc1ccc(Cl)cc1C(=O)NNC(=O)c1csc(N2CCOCC2)n1 | · | -16% | -1% | -6% | 3% | ·
CCc1cccc(C)c1NC(=O)CN(C)C1=NS(=O)(=O)c2ccccc21 | · | · | 2% | -1% | -1% | ·
COc1cccc(/C=c2\sc3nc(-c4cccs4)nn3c2=O)c1OC | -4% | 8.5µM* | 0% | 2% | -3% | 17%
CSc1nc(N)n2nc(-c3ccc(Cl)cc3)cc2n1 | · | 0.67µM* | 2µM* | ? | 1.6µM* | ·
COc1ccc(C(=O)Nn2c(SCc3cccc([N+](=O)[O-])c3)nc3ccccc3c2=O)cc1 | -12% | 5.4µM* | 4µM* | 0.73µM* | 3.5µM* | ·
O=C(Nc1ccc(-c2csc(-c3ccccc3)n2)cc1)c1ccccc1Cl | -3% | ? | -4% | -2% | 1% | -1%
Cc1cccc(/C=N/NC(=O)c2cc(Br)ccc2O)n1 | · | 24µM* | 10% | ? | 19% | ·
O=C(OCc1nnc(-c2ccccc2Br)o1)c1ccco1 | · | · | · | 1% | · | ·
Cc1ccccc1-c1nnc(SCC(=O)Nc2ccc3c(c2)OCCO3)n1N | 13% | -6% | 0% | 3% | -3% | -5%
CC(C)c1ccc(Nc2ncccc2C(=O)O)cc1 | -7% | 2.7µM* | 0.63µM* | ? | 0.4µM* | 16µM*
Cc1ccnc(N(C(=O)c2cccs2)C(=O)c2cccs2)c1 | ? | 19µM* | 2.5µM* | 2.1µM* | 3.5µM* | 13µM*
Clc1ccc(/C=N/Nc2ncnc3ccccc23)cc1Cl | 4% | 8.5µM* | ? | ? | 4µM* | ?
CC(=O)C1C(c2cccc(F)c2)c2c(n[nH]c2C)CC1(C)O (stereo not drawn) | · | 1% | -3% | -1% | -3% | ·
COc1ccc2c(c1)CCc1c(C(=O)NCc3ccco3)noc1-2 | 0% | 7.6µM* | 3.5µM* | ? | 1.6µM* | 7.1µM*
COc1ccc(Br)cc1C(=O)Nc1cccc(NC(=O)c2ccco2)c1 | · | 24µM* | 1% | -20% | -6% | ·
COc1ccc(-c2cc(=O)c3c(O)c(OC)c(OC)c(OC)c3o2)cc1OC | 1% | · | · | · | · | 12%
O=C1/C(=C/c2cccnc2)N=C2CCCCCN12 | -3% | -8% | 1% | 0% | -1% | 4%
COc1cc(OC)c2c(-c3cccc(-c4ccc(F)c(Cl)c4)c3)cc(=O)oc2c1 | · | · | · | -2% | · | ·
C=CCn1c(COc2cc(C)ccc2C(C)C)nnc1SCC(=O)c1c(N)n(C)c(=O)n(C)c1=O | 1% | 4.8µM* | 1% | -4% | -4% | -29%
CC(=O)Nc1ccc(S(=O)(=O)Nc2nc3ccccc3nc2Nc2ccc3ccccc3c2)cc1 | 0% | 9.5µM* | -1% | -1% | 1% | ?
O=C(Nc1cccc(S(=O)(=O)N2CCOCC2)c1)c1ccc2c(=O)n3c(nc2c1)CCCCC3 | -2% | ? | -10% | -18% | -9% | -68%
CCN1C=CC(=C2C(=O)c3ccccc3C2=O)C=C1 | 5µM* | 0.085µM* | 0.0002µM* | ? | 0.0003µM* | 0.25µM*
CCOC(=O)c1ccc(N2CCN(c3cc(C)ccc3C)CC2)c(NC(=O)Nc2ccc(Cl)cc2)c1 | · | 1% | · | · | · | ·
O=[N+]([O-])c1ccc2nc(-c3ccc(OC(F)F)cc3)cn2c1 | -7% | ? | 1µM* | ? | 1µM* | ·
Cc1ccc2oc(C(=O)Nc3nonc3C)c(C)c2c1 | · | 7.6µM* | ? | ? | 3.2µM* | ·
COc1cccc(-c2nnc(SCc3cccnc3)o2)c1 | -10% | 24µM* | ? | 13% | 4µM* | 12%

Compound activity deposited in PubChem by National Center for Advancing Translational Sciences (NCATS).
